Measurements taken from PubChem BioAssay.
Calls of active or inactive are those of the source.

Columns and labels:
[1] = compound effects on lung adenocarcinoma cell viability – A549, calcein-AM fluorescence, 48 h, basal, profiling panel (AID 1162); settings: higher = more signal; further: test concentration not given here
[2] = compound effects on differentiated 3T3-L1 adipocyte viability – cell-based, 3T3-L1 adipocytes, calcein-AM fluorescence, 48 h, basal, profiling panel (AID 1163); settings: 3T3-L1 adipocytes viability, higher = more signal; further: test concentration not given here
[3] = compound effects on hepatocellular carcinoma cell viability – HepG2, calcein-AM fluorescence, 48 h, basal, profiling panel (AID 1164); settings: higher = more signal; further: test concentration not given here
[4] = compound effects on multiple myeloma cell viability – MM1S, calcein-AM fluorescence, 48 h, basal, profiling panel (AID 1165); settings: higher = more signal;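 further: viability of MM1S multiple myeloma cells under basal unstimulated conditions; test concentration not given here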
[5] = calcein-AM signal in unstimulated myeloma cells – cell-based, calcein-AM fluorescence, 48 h, PK04 Diversity Set, profiling panel (AID 1166); settings: RPMI8226 myeloma viability, higher = more signal;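 further: cells grown under basal conditions without added stimulus; test concentration not given here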
[6] = JC-1 mitochondrial signal, unstimulated HepG2 cells – cell-based, JC-1 fluorescence, 24 h, 100 nL compound, profiling panel (AID 1167); settings: HepG2 mitochondrial potential, higher = more signal; further: test concentration not given here
[7] = JC-1 mitochondrial signal, unstimulated adipocytes – cell-based, JC-1 fluorescence, 3T3-L1 adipocytes, 24 h, 100 nL compound, profiling panel (AID 1168); settings: JC-1 mitochondrial fluorescence, higher = more signal, called active from +8 up or from −8 down; further: test concentration not given here
[8] = JC-1 mitochondrial signal, unstimulated myeloma cells – cell-based, JC-1 fluorescence, RPMI8226, 24 h, 100 nL compound, profiling panel (AID 1169); settings: JC-1 mitochondrial potential fluorescence, higher = more signal; further: test concentration not given here
[9] = JC-1 mitochondrial signal, unstimulated MM1S myeloma – cell-based, JC-1 fluorescence, 24 h, 100 nL compound, profiling panel (AID 1170); settings: MM1S mitochondrial potential, higher = more signal; further: test concentration not given here
[10] = resazurin metabolic signal in A549 cells – cell-based, resazurin fluorescence, 24 h, PK04 Diversity Set, profiling panel (AID 1171); settings: A549 viability, higher = more signal, called active from +8 up or from −8 down; further: test concentration not given here
[11] = resazurin metabolic signal in HepG2 cells – cell-based, resazurin fluorescence, 24 h, PK04 Diversity Set, profiling panel (AID 1172); settings: HepG2 viability, higher = more signal; further: test concentration not given here
[12] = budding yeast growth changes without added modifier – OD600, strain BY4716, 24 h, basal condition, primary screen (AID 1173); settings: S. cerevisiae BY4716 growth, OD600, 24 h; higher = more signal, called active from +8 up or from −8 down
[13] = viability profiling in MM1S myeloma cells – cell-based, resazurin fluorescence, basal, 24 h, PK04 Diversity Set, profiling panel (AID 1174); settings: higher = more signal, called active from +8 up or from −8 down; further: test concentration not given here
[14] = target: Dihydroorotate dehydrogenase (quinone), mitochondrial (Plasmodium falciparum (isolate 3D7)) (UniProt Q08210); experiment: inhibition of P. falciparum DHODH – biochemical, C-terminal His tag, absorbance 600 nm, primary screen (AID 1175); settings: PfDHODH enzyme, DCIP absorbance 600 nm; higher = more signal, called active from +8 up or from −8 down;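 further: recombinant parasite enzyme with a five histidine tag at its C terminus; test concentration not given here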
Dihydroorotate dehydrogenase (quinone), mitochondrial (Plasmodium falciparum (isolate 3D7)), sequence (Q08210 whole entry, looked up): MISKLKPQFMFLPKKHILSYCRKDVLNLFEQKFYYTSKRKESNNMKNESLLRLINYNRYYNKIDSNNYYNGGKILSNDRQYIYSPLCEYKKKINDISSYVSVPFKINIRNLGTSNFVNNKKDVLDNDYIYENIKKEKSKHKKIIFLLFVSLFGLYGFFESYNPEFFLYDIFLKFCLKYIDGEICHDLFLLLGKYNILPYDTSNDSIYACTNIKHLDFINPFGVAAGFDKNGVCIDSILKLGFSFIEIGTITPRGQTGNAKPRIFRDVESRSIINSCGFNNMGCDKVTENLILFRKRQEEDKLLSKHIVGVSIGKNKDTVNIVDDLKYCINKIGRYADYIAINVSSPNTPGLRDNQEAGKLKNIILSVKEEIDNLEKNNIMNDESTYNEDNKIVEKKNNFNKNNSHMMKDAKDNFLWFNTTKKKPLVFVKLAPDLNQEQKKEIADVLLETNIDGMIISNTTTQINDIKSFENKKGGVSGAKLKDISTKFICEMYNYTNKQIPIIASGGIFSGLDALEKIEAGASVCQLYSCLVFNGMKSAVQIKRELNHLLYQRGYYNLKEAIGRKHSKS

[15] = growth modulation of vineyard yeast isolate – strain RM11-1a, OD600, basal, 24 h, primary screen (AID 1177);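 further: cultures grown under basal conditions with no added stressor; test concentration not given here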; settings: S. cerevisiae RM11-1a growth, OD600, 24 h; higher = more signal, called active from +8 up or from −8 down
[16] = growth of efflux-deficient E. coli DRC39 – strain DRC39, OD650, 24 h, E. coli filamentation inducers, primary screen (AID 1178);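 further: growth measured as culture turbidity by optical density at 650 nm; test concentration not given here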; settings: E. coli DRC39 acrAB, higher = more signal, called active from +8 up or from −8 down
[17] = growth of efflux-deficient E. coli DRC39 – strain DRC39, OD650, 48 h, E. coli filamentation inducers, primary screen (AID 1179);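 further: screen aims at cell division blockers that make cells filament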; settings: E. coli DRC39 delta-acrAB growth, higher = more signal, called active from +8 up or from −8 down
[18] = viability profiling in RPMI8226 myeloma cells – cell-based, resazurin fluorescence, basal, 24 h, PK04 Diversity Set, profiling panel (AID 1180); settings: higher = more signal;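 further: RPMI8826 multiple myeloma cell line at 5000 cells per well; test concentration not given here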
[19] = target: E3 ubiquitin-protein ligase XIAP (Homo sapiens) (UniProt P98170); experiment: small molecules binding XIAP protein – biophysical, small-molecule microarray, fluorescence 635 nm, primary screen (AID 1181); settings: higher = more signal;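 further: score merges 667 nm emission and signal to noise over triplicate slides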
E3 ubiquitin-protein ligase XIAP (Homo sapiens), sequence (P98170 whole entry, looked up): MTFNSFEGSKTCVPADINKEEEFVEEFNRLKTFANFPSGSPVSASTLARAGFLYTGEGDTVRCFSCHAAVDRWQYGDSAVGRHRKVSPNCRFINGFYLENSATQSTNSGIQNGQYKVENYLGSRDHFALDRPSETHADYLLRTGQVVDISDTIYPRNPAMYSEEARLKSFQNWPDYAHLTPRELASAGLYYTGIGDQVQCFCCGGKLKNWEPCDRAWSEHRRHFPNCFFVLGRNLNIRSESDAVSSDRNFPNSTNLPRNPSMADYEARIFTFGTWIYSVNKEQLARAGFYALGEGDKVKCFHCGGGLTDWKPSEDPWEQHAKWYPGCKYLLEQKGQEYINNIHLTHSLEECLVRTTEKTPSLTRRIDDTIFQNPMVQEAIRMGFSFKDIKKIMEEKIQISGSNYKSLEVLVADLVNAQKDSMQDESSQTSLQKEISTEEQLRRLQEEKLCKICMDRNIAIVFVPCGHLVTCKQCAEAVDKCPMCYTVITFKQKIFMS

CCCCO[C@H]1C[C@H]2C(Br)=C[C@@]1(CO)C(=O)[C@]21CO1
z-score [1]: 0.491 | z-score [2]: 0.53 | z-score [3]: -0.337 | z-score [4]: -0.997 | z-score [5]: -0.545 | z-score [6]: 0.76 | z-score [7]: 1.33 (inactive) | z-score [8]: -1.12 | z-score [9]: 0.149 | z-score [10]: 0.6 (inactive) | z-score [11]: 1.24 | z-score [12]: -3.84 (inactive) | z-score [13]: 1.07 (inactive) | composite z-score [14]: -0.343 (inactive) | z-score [15]: -1.86 (inactive) | z-score [16]: 2.66 (inactive) | z-score [17]: 1.48 (inactive) | z-score [18]: 0.999 | composite z-score [19]: -0.02

C=C(COC)/C(=C/C[C@@H](OC(=O)c1ccncc1)c1ccc(OCCO)cc1)c1cc(C(=O)OC)ccc1OC
z-score [1]: 1.13 | z-score [2]: 1.51 | z-score [3]: 0.183 | z-score [4]: -0.312 | z-score [5]: 0.93 | z-score [6]: 2.48 | z-score [7]: 1.79 (inactive) | z-score [8]: 0.116 | z-score [9]: 0.487 | z-score [10]: 1.6 (inactive) | z-score [11]: 0.789 | z-score [12]: -2.19 (inactive) | z-score [13]: 1.36 (inactive) | composite z-score [14]: -1.32 (inactive) | z-score [15]: -2.6 (inactive) | z-score [16]: 2.65 (inactive) | z-score [17]: 1.79 (inactive) | z-score [18]: 1.16 | composite z-score [19]: -0.103

CCN1C(C)=C(C(=O)OC)[C@@H](c2ccccc2)N2C(=O)[C@@]3(C(=O)OC)O[C@@]12[C@@H]1C(=O)CCC[C@@H]13
z-score [1]: -0.195 | z-score [2]: 0.955 | z-score [3]: -0.369 | z-score [4]: 0.853 | z-score [5]: 0.476 | z-score [6]: 0.638 | z-score [7]: 0.881 (inactive) | z-score [8]: 0.538 | z-score [9]: 0.29 | z-score [10]: 0.282 (inactive) | z-score [11]: 0.584 | z-score [12]: -0.99 (inactive) | z-score [13]: 1.03 (inactive) | composite z-score [14]: -1.39 (inactive) | z-score [15]: 0.989 (inactive) | z-score [16]: -0.275 (inactive) | z-score [17]: -0.0144 (inactive) | z-score [18]: 0.835 | composite z-score [19]: 0.111

CO[C@H]1COC(=O)[C@@H](C)COC(=O)[C@H](Cc2ccccc2)NC(=O)CC=C[C@H]1C
z-score [1]: -0.0475 | z-score [2]: 0.838 | z-score [3]: 0.53 | z-score [4]: -0.0069 | z-score [5]: -0.602 | z-score [6]: 0.756 | z-score [7]: 0.906 (inactive) | z-score [8]: 0.25 | z-score [9]: 0.877 | z-score [10]: 0.733 (inactive) | z-score [11]: 0.495 | z-score [12]: -1.05 (inactive) | z-score [13]: 1.06 (inactive) | composite z-score [14]: 0.234 (inactive) | z-score [15]: -1.48 (inactive) | z-score [16]: 0.586 (inactive) | z-score [17]: 0.274 (inactive) | z-score [18]: 0.794 | composite z-score [19]: -0.0293

[N-]=[N+]=Nc1ccccc1C[C@@]1(C(=O)N2CCOCC2)N=C(c2ccc(OCCCO)cc2)O[C@@H]1c1ccccc1N=[N+]=[N-]
z-score [1]: -0.71 | z-score [2]: 0.271 | z-score [3]: -1.19 | z-score [4]: -3.45 | z-score [5]: -4.53 | z-score [6]: 0.925 | z-score [7]: 1.98 (inactive) | z-score [8]: -1.23 | z-score [9]: -1.54 | z-score [10]: -1.32 (inactive) | z-score [11]: -0.133 | z-score [12]: -2.54 (inactive) | z-score [13]: -1.93 (inactive) | composite z-score [14]: -0.489 (inactive) | z-score [15]: 0.0278 (inactive) | z-score [16]: 1.08 (inactive) | z-score [17]: 0.115 (inactive) | z-score [18]: -3.91 | composite z-score [19]: -0.256

C[N+](C)(C)CCCCNC(=O)[C@@H]1C[C@@H]2C(=O)N3CCC[C@H]3C(=O)N2[C@@H]1c1cccc(OCCO)c1
z-score [1]: 0.668 | z-score [2]: 1.05 | z-score [3]: -0.954 | z-score [4]: -0.732 | z-score [5]: -0.179 | z-score [6]: 0.428 | z-score [7]: 0.971 (inactive) | z-score [8]: 0.252 | z-score [9]: 0.791 | z-score [10]: -0.141 (inactive) | z-score [11]: 0.0931 | z-score [12]: 0.0521 (inactive) | z-score [13]: 0.982 (inactive) | composite z-score [14]: -31.2 (active) | z-score [15]: -1.27 (inactive) | z-score [16]: 0.497 (inactive) | z-score [17]: 0.0567 (inactive) | z-score [18]: 0.947 | composite z-score [19]: -0.0619

C=CCc1cccc([C@H]2N[C@H](C(=O)O)CC[C@@H]2C)c1
z-score [1]: 0.382 | z-score [2]: 0.624 | z-score [3]: -0.484 | z-score [4]: -0.543 | z-score [5]: 0.665 | z-score [6]: 0.489 | z-score [7]: -0.0728 (inactive) | z-score [8]: 0.602 | z-score [9]: 0.345 | z-score [10]: 0.553 (inactive) | z-score [11]: 0.615 | z-score [12]: 0.182 (inactive) | z-score [13]: 0.948 (inactive) | composite z-score [14]: 1.09 (inactive) | z-score [15]: 1.14 (inactive) | z-score [16]: 0.0903 (inactive) | z-score [17]: 0.129 (inactive) | z-score [18]: 1.02 | composite z-score [19]: -0.0476

COc1cccc([C@@H]2[C@@H](C)CC[C@H]3C(=O)N4[C@H](c5cccc(OC)c5)[C@@H](C)CC[C@H]4C(=O)N23)c1
z-score [1]: 2.04 | z-score [2]: 0.512 | z-score [3]: 0.761 | z-score [4]: 0.656 | z-score [5]: 1.34 | z-score [6]: 1.51 | z-score [7]: 0.891 (inactive) | z-score [8]: -0.395 | z-score [9]: 1.13 | z-score [10]: 1.51 (inactive) | z-score [11]: 1.96 | z-score [12]: -2.76 (inactive) | z-score [13]: 1.24 (inactive) | composite z-score [14]: -1.35 (inactive) | z-score [15]: -3.28 (inactive) | z-score [16]: 0.697 (inactive) | z-score [17]: -1.17 (inactive) | z-score [18]: 1.42 | composite z-score [19]: -0.0599

C=CCc1cccc([C@@H]2[C@@H](C)CC[C@H]3C(=O)N4[C@H](c5cccc(CC=C)c5)[C@@H](C)CC[C@H]4C(=O)N23)c1
z-score [1]: -0.814 | z-score [2]: 1.29 | z-score [3]: -0.746 | z-score [4]: -3.58 | z-score [5]: -3.9 | z-score [6]: 2.17 | z-score [7]: 0.639 (inactive) | z-score [8]: -0.811 | z-score [9]: -1.28 | z-score [10]: 3.27 (inactive) | z-score [11]: 2.52 | z-score [12]: -1.2 (inactive) | z-score [13]: 0.778 (inactive) | composite z-score [14]: -1.76 (inactive) | z-score [15]: 1.1 (inactive) | z-score [16]: 0.55 (inactive) | z-score [17]: -0.184 (inactive) | z-score [18]: -1.11 | composite z-score [19]: -0.187

CO[C@H]1COC(=O)[C@@H](C)NC(=O)CC=C[C@@H](C)[C@H](OC)COC(=O)CC=C[C@@H]1C
z-score [1]: 0.606 | z-score [2]: 0.518 | z-score [3]: 0.468 | z-score [4]: 0.377 | z-score [5]: 0.771 | z-score [6]: 1.44 | z-score [7]: 1.86 (inactive) | z-score [8]: -0.0629 | z-score [9]: 1.06 | z-score [10]: 0.775 (inactive) | z-score [11]: 1.16 | z-score [12]: -2.42 (inactive) | z-score [13]: 0.563 (inactive) | composite z-score [14]: -0.336 (inactive) | z-score [15]: -2.65 (inactive) | z-score [16]: 1.03 (inactive) | z-score [17]: 0.505 (inactive) | z-score [18]: 0.477 | composite z-score [19]: -0.271
